Laboratory results published in ChEMBL document CHEMBL1157539, “Thousands of chemical starting points for antimalarial lead identification” (Nature, 2010).

Key:
Assay type in all cases: functional
Plasmodium falciparum [1] = test: GSK_TCMDC: Inhibition of Plasmodium falciparum 3D7 in whole red blood cells, using parasite LDH activity as an index of growth. Test compounds present at 2uM
Plasmodium falciparum [2] = test: GSK_TCMDC: Inhibition of Plasmodium falciparum Dd2 in whole red blood cells, using parasite LDH activity as an index of growth. Test compounds present at 2uM
HepG2 = test: GSK_TCMDC: Percent inhibition of human HepG2 cell line. Test compounds present at 10uM.

Row | SMILES | Inhibition (Plasmodium falciparum [1]) | Inhibition (Plasmodium falciparum [2]) | Inhibition (HepG2)
1 | Oc1ccc(Nc2nc(NCc3ccccc3)c3ccccc3n2)cc1 | 100% | 100% | 33%
2 | CC(=O)c1cccc(NC(=O)N2CCCN(CCCCCNC(=O)/C=C/c3ccc(Cl)c(Cl)c3)CC2)c1 | 93% | 0% | 13%
3 | CN(C)CCCSc1ccccc1NC(=O)C=Cc1ccccc1 | 85% | 0% | 0%
4 | Cc1nc(N)nc(N)c1-c1ccc2ccccc2c1 | 97% | 2% | 60%
5 | NC1CCCN(Cc2ccc(-c3cccc(-c4nc5ccccc5[nH]4)c3)cc2)C1.O=C(O)C(F)(F)F (stereo unspecified) | 95% | 26% | 26%
6 | NCCO.O=C(Nc1ccc([N+](=O)[O-])cc1Cl)c1cc(Br)cc(Cc2ccccc2)c1O | 84% | 96% | 75%
7 | Cc1ccc2nc(C)cc(NC(=O)Nc3ccc(N(C)C)cc3)c2c1 | 100% | 41% | 12%
8 | O=C1c2cc(I)ccc2SC1c1ccccc1 (stereo unspecified) | 96% | 98% | 0%
9 | O=C(Nc1cccc(-c2ccc(NCCCN3CCCC3)nc2)c1)c1ccccc1 | 100% | 21% | 22%
10 | Cc1noc(=O)c2ccc(NC(=O)C(O)(CSc3ccccc3)CC(C)C)cc12 (stereo unspecified) | 99% | 89% | 0%
11 | CS(=O)(=O)O.FC(F)(F)COc1ccc2ccccc2c1CNCCCCCCNCc1c(OCC(F)(F)F)ccc2ccccc12 | 100% | 95% | 99%
12 | C=C[C@]1(C)C[C@@H](OC(=O)c2cncn(COC)c2=O)[C@]2(C)[C@H](C)CC[C@]3(CCC(=O)[C@H]32)[C@@H](C)[C@@H]1O | 96% | 7% | 0%
13 | CC(C)Cn1c(Sc2ccc(C#N)c([N+](=O)[O-])c2)nnc1-c1ccc(N(C)C)cc1 | 98% | 98% | 4%
14 | C=CCNC(=O)CCCNC(=N)N.Cl | 98% | 12% | 0%
15 | CC(=O)Nc1nc(C(=O)Nc2ccc(-c3cccc(-c4nc5cc(C(F)(F)F)ccc5[nH]4)c3)cc2)cs1 | 100% | 97% | 79%
16 | C[C@H](NC(=O)c1c(CN2CCC(N3CCCCC3=O)CC2)c(-c2cccs2)nc2ccccc12)C1CCCCC1 | 91% | 73% | 8%

Row | SMILES | Inhibition (Plasmodium falciparum [1]) | Inhibition (Plasmodium falciparum [2]) | Inhibition (HepG2)
17 | CCn1cc(C=C2Oc3c(ccc(O)c3CN3CCCCC3)C2=O)c2ccccc21 | 100% | 99% | 0%
18 | COc1cccc(C2CCN(CCN3CCC(NC(=O)c4ccc(-c5ccc(C#N)cc5)cc4)CC3)CC2)c1 | 98% | 47% | 28%
19 | O=C(Nc1cccc(CN2CCCN(Cc3ccc(O)cc3)CC2)c1)c1ccc2ccccc2c1.O=C(O)C(F)(F)F | 100% | 78% | 20%
20 | Nc1nc(N)c2c(ccc3c2ccn3Cc2ccc(-c3ccccc3)cc2)n1 | 98% | 93% | 100%
21 | CCOC(=O)N1CCN(CCCNc2c3ccc(Cl)cc3nc3ccc(OC)cc23)CC1 | 100% | 100% | 52%
22 | Cc1cc(N2CCCC2)nc(NC(=N)Nc2cccc(C(F)(F)F)c2)n1 | 100% | 100% | 33%
23 | Cc1ccccc1C1CCN(C2CCC(NC(=O)C3=Cc4ccccc4OC3)CC2)CC1 (stereo unspecified) | 91% | 15% | 26%
24 | COc1cc(C2=NN(S(=O)(=O)c3c(C)cc(C)cc3C)CCCC2)ccc1Cl | 85% | 76% | 9%
25 | Cc1cc(N[C@@H](Cc2ccccc2)C(=O)NCc2cccc(F)c2)nc(NCCCOC(C)C)n1.O=C(O)C(F)(F)F | 100% | 94% | 10%
26 | O=C(Nc1cc(F)c(F)c(-c2cccnc2)c1)N1CCc2cc(Cl)c(Cl)cc21 | 94% | 9% | 0%
27 | O=C(Nc1ccc(-c2ccccc2)cc1)Nc1cccc(Cn2ncc(N3CCCNCC3)c(Cl)c2=O)c1 | 100% | 52% | 14%
28 | COc1c(C2CCN(CCCCNC(=O)c3ccc(-c4ccc(Cl)cc4)c(OCCN(C)C)c3)CC2)ccc2c1CCCC2 | 100% | 86% | 100%
29 | CCN(CC)CCCC(C)Nc1c(-c2ccc(Br)cc2)cnc2ccccc12 (stereo unspecified) | 100% | 95% | 7%
30 | COc1cc(F)c2ncc(Cl)c(CCN3CCC(NCc4ccc5c(c4)OCCO5)CC3)c2c1.Cl | 97% | 92% | 35%
31 | CC1(C)N=C(N)N=C(N)N1c1ccc(Br)cc1.Cl | 94% | 4% | 52%
32 | CCCCCNc1nc(Nc2ccccc2C)nc2ccccc12.Cl | 100% | 30% | 5%
